Compound activity: PubChem BioAssay, several laboratories
Gli-Sufu block: blocks Gli-Sufu signaling in a luciferase reporter | Sufu-KO-LIGHT fibroblasts, Gli luciferase reporter luminescence | inhibition, % at 5 µM | hit rate 0.74% among 340,000;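 active means inhibition above about 55%, limit read from the data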;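 further: 0% = DMSO-treated cells and 100% = wells with medium but no cells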
TAG inh: inhibitors of triacylglycerol accumulation | hit rate 0.66% among 230,000 | inhibition, % at 12.5 µM | AID 651582 | H9c2 cells, Nile Red lipid (TAG) fluorescence; cells loaded with 200 µM oleic acid;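 active means pattern-corrected inhibition of lipid staining of at least 50% with the nuclear-stain viability signal not falling by more than 50%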;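 further: 0% = DMSO wells and 100% = triacsin C control wells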
Jurkat NFkB inh: lowers PMA/ionomycin-induced NF-kB signal in Jurkat cells; PMA/ionomycin-induced NF-kB luciferase reporter, luminescence; hit rate 0.53% among 330,000; inhibition, % at 4 µM; in the data active means inhibition above about 50%
697 NFkB inh: lowers PMA/ionomycin-induced NF-kB signal in 697 B cells. 697 B-cell NF-kB luciferase reporter, 16 h. inhibition, % at 4 µM. hit rate 0.33% among 330,000. AID 435022; in the data active means inhibition above about 35%
Shn3 3UTR inh: Schnurri-3 reporter inhibition in Clone20 osteoblasts; Clone20 osteoblast Shn3 3'UTR firefly luciferase, 24 h; inhibition, % at 12.5 µM; hit rate 0.52% among 360,000;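 active means mean inhibition of at least 75% with every replicate also reaching 75%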;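 further: 0% = median of neutral control wells and 100% = pilot-screen positive control compound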
aSyn UTR inh: MLPCN primary screen, SNCA 5' untranslated region; alpha-synuclein 5'UTR reporter, inhibitor activity; inhibition, % (tested at 7.5 µM); hit rate 0.82% among 300,000; AID 1813; in the data active means inhibition above about 60%;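 further: H4 neuroglioblastoma cells stably carrying SNCA 5'UTR luciferase fusion; 0% = DMSO wells and 100% = positive control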
H9c2 TAG conf: confirmation of triacylglycerol accumulation inhibitors; shares compounds with TAG inh; H9c2 lipid accumulation, Nile Red fluorescence; cells loaded with 200 µM oleic acid; inhibition, % at 12.5 µM; hit rate 71% among 990;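 active means mean inhibition across replicates of 40% or more; inactive means mean inhibition below 40%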;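 further: plate controls were DMSO only wells for no effect and Triacsin C treated wells for full effect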
* hit, by the source's call; u = inconclusive; x = no result given. An excerpt weighted towards active compounds, which were near 2.3% of everything screened.

SMILES | Gli-Sufu block | TAG inh | Jurkat NFkB inh | 697 NFkB inh | Shn3 3UTR inh | aSyn UTR inh | H9c2 TAG conf
Cc1ccc(Cl)cc1NC(=S)N/N=C/c1cccc2ccccc12 | 3 | 69* | 50 | -22 | 10 | 38 | 85*
c1ccc(N(c2ccccc2)c2nc(N3CCCC3)nc(-n3ccnc3)n2)cc1 | 11 | 60* | 11 | 15 | 31 | -5 | 43*
COC(=O)CC1=C(C(=O)OC)C(c2ccc3c(c2)OCO3)C(C#N)=C(N)O1 (stereo not drawn) | 0 | -4 | 7 | 13 | -13 | 2 | x
CCn1nccc1C(=O)Nc1cc(Cl)cc(Cl)c1 | 21 | -1 | -14 | -25 | 4 | -34 | x
CC(=O)Nc1ccccc1C(=O)C(=O)Nc1cccc(C(=O)NCc2ccccc2)c1 | -7 | x | 4 | 10 | 5 | -2 | x
Cc1cc(NC(=O)CSc2nc(-c3ccco3)cc(C(F)(F)F)n2)no1 | -2 | 66* | 46 | -26 | 42 | 69* | 58*
COc1ccc(-c2ccc3[nH]c4c(c3c2)CCN2C[C@@H]([C@H](C)OC(=O)Nc3cc(Cl)cc(Cl)c3)[C@@H](N(C)C(=O)Nc3cc(Cl)cc(Cl)c3)C[C@@H]42)cc1 | x | 73* | x | x | 7 | x | 84*
COc1cc(OC)c2c(-c3ccccc3)cc(=O)oc2c1C(CCN1CCCCC1)c1ccc2c(c1)OCO2 (stereo not drawn) | 7 | 58* | 17 | -6 | 11 | 25 | 41*
CN(/N=C/c1ccc2c(c1)OCO2)c1ccccc1 | -73 | x | -103 | -121 | -163 | -169 | x
Cc1ccc(NC(=O)CSc2nnc(C)c(=O)n2N)cc1Cl | -6 | 51* | -5 | 2 | 3 | -8 | 44*
COc1ccc(CCNC(=O)[C@H](C)N2C(=O)N3CCc4c([nH]c5ccccc45)[C@@]3(C)C2=O)cc1OC | -2 | x | 4 | 8 | 27 | 34 | x
Cc1nn2cc(-c3ncc(C(F)(F)F)cc3Cl)cnc2c1Br | -59 | x | -128 | -156 | -9 | 25 | x
CCN(C[C@H]1N[C@@](CC)(C(=O)OC)[C@H]2C(=O)N(Cc3ccccc3)C(=O)[C@@H]12)S(=O)(=O)c1ccc(C(C)(C)C)cc1 | -4 | 65* | 15 | 10 | 14 | x | 60*
Cc1ccc2nc(NC(=O)CN(C)S(=O)(=O)c3cccc4nsnc34)sc2c1 | -15 | 71* | 41 | -74 | 24 | 18 | 65*
CCOC(=O)c1cccc(C(=O)OCC)n1 | 1 | -6 | 2 | 18 | -7 | 17 | x
N=c1c(C(=O)NCc2ccc(F)cc2)cc2c(=O)n3ccccc3nc2n1CC1CCCO1 (stereo not drawn) | 23 | 51* | 8 | -34 | -1 | 6 | 35
O=C(N/N=C/c1ccc(-c2cccc([N+](=O)[O-])c2)o1)c1ccc([N+](=O)[O-])cc1 | 10 | 9 | 9 | 3 | 0 | 1 | x
COc1cc(-c2cc3nc(NCCOc4ccccc4)ccn3n2)cc(OC)c1OC | x | 54* | x | x | 4 | x | 49*
O=C(NCCC1=CCCCC1)C1CCN(C(=O)Nc2ccccc2)CC1 | 6 | 51* | 2 | 2 | -3 | 14 | 33
CCCCNC(=O)Nc1ccc2c(c1)N(C)C(=O)c1ccccc1S2 | 4 | x | -18 | -20 | 2 | 22 | x
COc1cc(NC(=O)CNC(c2ccccc2)c2ccccc2)cc(OC)c1OC | 12 | x | -16 | -16 | 52 | -5 | x
CCOc1c(Br)cc(CNC2CCCCCCC2)cc1OC | 21 | 70* | -8 | 4 | 13 | -10 | 80*
CC1CCCN(CCCNC(=O)c2ccc3c(c2)N(Cc2cccc(Cl)c2)C(=O)c2ccccc2S3=O)C1 (stereo not drawn) | x | 31 | x | x | -11 | x | x
Cc1ccc(NC(=O)c2nc[nH]c2C(=O)NCCCCCCNC(=O)c2[nH]cnc2C(=O)Nc2ccc(C)cc2)cc1 | -2 | 109* | 9 | 6 | 1 | x | 95*
Cc1nc(N/N=C/c2cccc(F)c2)cc(N2CCOCC2)n1 | -5 | 64* | -7 | 6 | 13 | 9 | 68*
SMILES | Gli-Sufu block | TAG inh | Jurkat NFkB inh | 697 NFkB inh | Shn3 3UTR inh | aSyn UTR inh | H9c2 TAG conf
CC(=NNC(=S)N1CCCCCC1)c1cccc2cccnc12 | 5 | 45 | x | x | u | x | x
C(=N\Nc1nc(Nc2ccccc2)nc(Nc2ccccc2)n1)/c1ccncc1 | -5 | 21 | -21 | 20 | 4 | -3 | x
O=C(CCN1C(=O)c2ccccc2C1=O)C1=NN[C@@H]2C(=O)N(c3cccc(F)c3)C(=O)[C@H]12 | 15 | 12 | 0 | 28 | -4 | 4 | x
CC12CC3CC(C1)CC(C(=O)NNC(=O)c1ccncc1)(C3)C2 | 1 | 5 | 7 | 8 | 7 | x | x
N/C(=N\c1nc2ccccc2o1)NC(=O)c1ccc(F)cc1 | -27 | 66* | -31 | -46 | -25 | -132 | 45*
CCC(C)(C)C1CCC2(CC1)NC(=O)N(CC(=O)NCCc1ccc(OC)c(OC)c1)C2=O (stereo not drawn) | 6 | 53* | 5 | -6 | 22 | x | 50*
CCc1nnc(NC(=O)CCC(=O)N2CCN(S(=O)(=O)c3cc(Cl)ccc3OC)CC2)s1 | 48 | x | 4 | 11 | -10 | 9 | x
COc1cc2ccccc2cc1C(=O)N/N=C/c1cccs1 | x | 55* | x | x | 13 | x | 64*
CCN(CC(=O)Nc1ccc(C(=O)Nc2ccc(OC)cc2)cc1)Cc1nc2ccccc2c(=O)[nH]1 | -2 | 55* | -24 | -32 | -6 | 28 | 50*
COc1cc(NC(=O)Nc2nc(C(N)CCc3ccccc3)cs2)cc(OC)c1OC (stereo not drawn) | x | 83* | x | x | -12 | x | 89*
COc1ccc(C)cc1NC(=O)CSc1nnc(-c2ccco2)n1N | 1 | x | 10 | 7 | 10 | 17 | x
COc1ccc(-c2csc(NC(=S)NC(=O)/C=C/c3ccco3)n2)cc1Br | 13 | 79* | 38 | -56 | 17 | 91* | 87*
COc1cc(CNC(=O)Nc2nc(C(N)Cc3ccc(C(F)(F)F)cc3)cs2)cc(OC)c1OC (stereo not drawn) | x | 76* | x | x | -12 | x | 88*
COc1ccc(Cn2c(/C=C/c3ccccc3)nc3ccccc32)cc1 | -130 | x | -121 | -127 | -14 | -202 | x
COc1ccc(CC(=O)NNC(=O)c2cnccn2)cc1 | -12 | x | 7 | 10 | 1 | -4 | x
CCOc1ccccc1NC(=O)N1CCCC1C(=O)Nc1ccc(-n2cnnn2)c(C)c1 (stereo not drawn) | -1 | 56* | -5 | -27 | -3 | 8 | 39
CC(=O)Nc1nc(C)c(-c2csc(Nc3ccc(O)cc3)n2)s1 | 29 | x | 1 | -20 | 42 | x | x
COCCN(Cc1ccccc1)C(=O)C1CCN(C(=O)Nc2ccccc2)CC1 | -3 | 54* | -20 | -14 | 12 | x | 45*
CCCCNC(=O)c1cnc(Cc2c[nH]c3ccccc23)c(I)c1 | x | 65* | x | x | -13 | x | 15
CN(C)CCCN(C(=O)c1ccc(S(=O)(=O)N2CCc3ccccc32)cc1)c1nc2ccc(F)cc2s1 | 20 | -10 | -2 | 8 | -6 | 1 | x
